According to PubChem BioAssay AID1347076 (National Center for Advancing Translational Sciences (NCATS), 2019):
Among all 400,000 compounds or so, about 13,000 (3.2%) were called active. A call without a number means that no potency is given here. Not shown: some 18% with an inconclusive outcome. Calls follow the shape of the dose curve; as a rule, active = well fitted cell-killing curve with a large enough effect; inconclusive = small, poorly fitted or top-dose-only effect, or effect the other way; inactive = flat fitted curve, though single readings scatter. The sample as a whole holds a higher share of actives than the screen did.

Experiment: qHTS assay for MDR1-selective chemotherapeutics: Primary screen using the drug-selected MDR subline cells KB-V1; also: nearly all actives have a fitted effect of over 60% in size
Conditions: KB-V1 MDR cells viability, CellTiter-Glo, 72 h; series mostly up to 46.1 µM
Source text: A prime difficulty in effectively treating cancer is the development of cellular resistance to multiple structurally unrelated anticancer drugs, a phenomenon known as multidrug resistance (MDR). […] Numerous strategies to overcome P-gp-mediated MDR have been explored, including the design of drugs that evade recognition and efflux, and development of inhibitors to block efflux and restore drug accumulation. […] An alternative approach is to exploit resistance by identifying drugs that target MDR cells over the non-resistant parental cells from which they were selected. […] The development of MDR1-selective agents represents a new strategy for resolving multidrug resistance, as it remains a long-standing clinical challenge for cancer chemotherapy.
Our goal is to identify compounds that selectively kill P-gp-expressing MDR cells. We will identify MDR1-selective compounds by comparing toxicity of compounds in the screening library against parental, drug-naive (KB-3-1) adenocarcinoma cells as well as their drug-selected MDR sub-line (KB-V1). The differential toxicity of compounds against these two cell lines will be used to identify MDR1-selective compounds, whose cytotoxicity is potentiated, rather than diminished, by P-gp expression. This assay will be utilized to conduct a quantitative high-throughput screen (qHTS) in collaboration with the NIH Chemical Genomics Center to identify selective agents, and probe hits arising from the screen will be validated using secondary assays and characterized through a well-established follow-up research program. This screen was run against the entire NCGC library collection of about 400,000 compounds.
NIH Molecular Libraries Probe Production Network [MLPCN]
NIH Chemical Genomics Center [NCGC]
PI: Michael Gottesman, National Cancer Institute, NIH
Briefly, 5 microL of media containing either KB-V1 cells (columns 1-2, 4-48) are dispensed into Greiner white, treated solid-bottom 1536-well assay plates (media-only control is added to column 3). Compounds are then transferred via Kalypsys pin tool equipped with 1536-pin array (10 nL slotted pins, V&P Scientific, San Diego, CA). Following addition of compound, the plates are incubated at 37 degrees C for 72 hours. CellTiter-Glo (2.5 µL/well) is then added, and the plates are read in a ViewLux reader (Perkin-Elmer, clear luminescence filter, 1 second exposure, 1x binning) following a 10 minute incubation. All cells are dispensed in DMEM phenol-red free media containing 10% FBS.
Library plates were screened starting from the lowest and proceeding to the highest concentration. Vehicle-only plates, with DMSO being pin-transferred to columns 5-48, will be inserted uniformly at the beginning and the end of each library in order to monitor and record any shifts in the background, which can be affected by reagent dispensers or loss in enzyme activity over time. Screening data will be corrected, normalized, and concentration-effect relationships will be derived by using publicly-available NCGC, NCATS curve fitting algorithms (http://ncgc.nih.gov/pub/openhts).
Potency is read from the fitted curve at half-maximal effect.

Compound	Potency
CC(c1ccccc1)(c1ccccc1)c1ccncc1	inactive
CC/C(=N\NC(=O)c1ccccc1O)c1c(O)n(Cc2ccccc2)c(=O)[nH]c1=O	inactive
Cc1ccc(-c2cc(C(=O)N3CCC4(CC3)OCCO4)no2)cc1	inactive
CCOC(=O)CC(SP1(=S)OCC2(CCCCO2)C(C2CCCCO2)O1)C(=O)OCC (configuration not stated)	inactive
O=C(N/N=C/c1c(O)n(Cc2ccccc2)c(=O)[nH]c1=O)c1ccccc1	inactive
O=C(NC1CCCCC1)N1Cc2cc(N3CCCCC3)ccc2-n2nncc2C1	inactive
CC=C(C)C(=O)OC1CCN2CC=C(COC(=O)C(O)(C(C)OC)C(C)(C)O)C12 (configuration not stated)	inactive
COC(=O)C1=C(c2ccc(F)cc2OCc2ccccc2)C[C@@H]2CC[C@H]1N2C(=O)NCc1ccc(OC)c(OC)c1	inactive
O=C(O)c1cc[c]([Sb](=[O])([OH])[OH])cc1[N+](=O)[O-]	inactive
Cc1cccc(OP(=O)(Oc2cccc(C)c2)OC(c2ccccc2)C(F)(F)F)c1 (configuration not stated)	inactive
COC(=O)C1=C(c2ccc(F)cc2OCc2ccccc2)C[C@@H]2CC[C@H]1N2C(=O)NCc1ccc2[nH]ccc2c1	inactive
Cc1ccc(OC(=O)N(C)C[C@@H]2OCc3cnnn3CCCC(=O)N([C@H](C)CO)C[C@@H]2C)cc1	inactive
COc1ccc(C2C=C(C)Oc3c2c(=O)oc2ccccc32)cc1OC (configuration not stated)	inactive
CN(C)CCCN=Cc1c(O)n(Cc2ccco2)c(=O)[nH]c1=O	inactive
CCCCCCN=C(CC)c1c(O)n(CCCC)c(=O)[nH]c1=O	5.17 µM (active)
CCCOC(=O)C1C2c3ccccc3C(c3ccccc32)C1C(=O)O (configuration not stated)	inactive
CCCCC(=O)N/N=C/c1c(O)n(CCC2=CCCCC2)c(=O)[nH]c1=O	inactive
CCN1C(=O)NC(=O)C2(CCCC2)C1=O	inactive
Oc1cc2c(cc1CN1CCN(c3ccccc3)CC1)OCO2	inactive
CCCCn1c(O)c(C(CC)=NCc2ccco2)c(=O)[nH]c1=O	20.6 µM (active)
COC(=O)C1=C(c2ccc(F)cc2OCc2ccccc2)C[C@@H]2CC[C@H]1N2C(=O)NCc1ccc(C(C)(C)C)cc1	inactive
CC(=O)C1(O)CCC2C3CCC4=C(Cl)C(=O)CCC4(C)C3CCC21C (configuration not stated)	inactive
CC(=O)NC(=O)NC(C)Cc1ccccc1 (configuration not stated)	inactive
COC(=O)C1=C(c2ccc(F)cc2OCc2ccccc2)C[C@@H]2CC[C@H]1N2C(=O)NCc1ccc(Cl)cc1	inactive
COc1cc(-n2c(=S)[nH]c3ccc(C)cc3c2=O)c(Cl)cc1Cl	9.2 µM (active)
O=c1c2ccccc2nc(CBr)n1-c1ccc(Cl)cc1	inactive

Compound	Potency
O=C(CN1CCCCC1)Nc1ccc(Br)cc1C(=O)c1ccccc1Cl	inactive
COC(=O)C(O)(c1ccc(NC(=O)c2ccco2)c(OC)c1)C(F)(F)F (configuration not stated)	inactive
CC1CNCCN1c1ccc(Cl)cc1 (configuration not stated)	inactive
CCOC(=O)C1(c2ccccc2)CCN(CC(O)c2ccc(NC(C)=O)cc2)CC1 (configuration not stated)	inactive
CN1CCN(C(=S)SCC(=O)Nc2ccc(Cl)cc2C(=O)c2ccccc2)CC1	5.17 µM (active)
O=C1NC(=O)C(Cc2ccccc2)C(=O)N1	inactive
COC(=O)C1=C(c2ccc(OCc3ccccc3)cc2)C[C@@H]2CC[C@H]1N2C(=O)NCc1cccc(F)c1	7.31 µM (active)
OCC#CC[N+]1(CC#Cc2ccccc2)CCCC1	inactive
CCC(C)n1c(O)c(/C=N/Nc2nc3c(c(=O)n(C)c(=O)n3C)n2C)c(=O)[nH]c1=S (configuration not stated)	inactive
C[N+]1(C)CCOC(O)(c2ccc(-c3ccc(C4(O)C[N+](C)(C)CCO4)cc3)cc2)C1 (configuration not stated)	inactive
O=C1NC(=O)C(CCc2ccccn2)(Cc2cccc(Cl)c2Cl)C(=O)N1c1ccc(Br)cc1 (configuration not stated)	7.31 µM (active)
CCC(=NCc1ccco1)c1c(O)n(Cc2ccccc2)c(=O)[nH]c1=O	3.66 µM (active)
Oc1ccc2c3c1OC1[C@H](O)CC[C@@]4(O)[C@@H](C2)N(CC2CC2)CC[C@]314 (some centres not stated)	inactive
Cc1ccccc1NC(=O)COC(=O)c1cc(C)n(C2CC2)c1C	13 µM (active)
O=C(COC(=O)c1ccccc1)Nc1ccc(Cl)cc1C(=O)c1ccccc1	inactive
c1ccc2c(c1)[I+]c1ccccc1-2	16.4 µM (active)
Cc1ccc(C(C)C)c(OCC(=O)N2CCN(CC(=O)N3CCOCC3)CC2)c1	inactive
CCCCCCCCCCCCn1ccc(=N)cc1	8.2 µM (active)
Cc1ccc(Cn2nnnc2CN2CCC(n3nnc4ccccc43)CC2)cc1	5.8 µM (active)
CC1(C)Cc2c(C#N)c(N3CCNCC3)nc(-c3ccco3)c2CS1	inactive
O=c1[nH]c2ccccc2n1C1CCN(C(c2ccccc2)c2nnnn2Cc2ccccc2)CC1 (configuration not stated)	18.4 µM (active)
CC(CC(C#N)(c1ccccc1)c1ccccc1)N1CCCCC1 (configuration not stated)	inactive
CCC(=NCCCO)c1c(O)n(-c2ccc(OC)cc2)c(=O)[nH]c1=O	inactive
Cc1ccc(S(=O)(=O)N(C)c2ccc(C(=O)NCC3(N(C)C)CCCCC3)cc2)cc1	inactive
N#Cc1ccc(Cn2cc(C(=O)c3ccco3)c3ccccc32)cc1	18.4 µM (active)
CCCCCn1c(=O)c(C(=O)NCc2ccccc2)c(O)c2ccccc21	inactive

Compound	Potency
CC1C2Cn3c(nc4ccccc43)C1N(C)O2 (configuration not stated)	inactive
COC(=O)C1=C(c2ccccc2OCc2ccccc2)C[C@@H]2CC[C@H]1N2C(=O)NCc1ccc(OC)cc1	inactive
N[C@@H](Cc1c[nH]c2ccccc12)c1nnc(SCc2c(F)cccc2Cl)o1	18.4 µM (active)
O=C(CCN1CCCCC1)NCC(=O)Nc1ccc(Br)cc1C(=O)c1ccccc1	18.4 µM (active)
N#Cc1c(Cl)c(Cl)c(Cl)c(C#N)c1Cl	inactive
Cn1c(O)c(C(=Nc2ccc(F)cc2)c2ccccc2)c(=O)n(C)c1=O	inactive
Cc1c(Oc2cc(NN3CCCCC3)c([N+](=O)[O-])cc2[N+](=O)[O-])cccc1[N+](=O)[O-]	inactive
O=C(c1ccccc1[N+](=O)[O-])N1CCC2(CC1)OCCO2	inactive
c1ccc(N2Cc3ccccc3-n3nncc3C2)nc1	inactive
Nc1ccc(Cc2ccc(N)c(Cl)c2)cc1Cl	inactive
CCC(C)(O)C(=O)OC1C(=O)OC2CC3C(C)=CC(=O)C(O)C3(C)C3C4(O)OCC23C1C(C)C4O (configuration not stated)	11.6 µM (active)
CC(Cc1ccccc1)NCCC(c1ccccc1)c1ccccc1 (configuration not stated)	14.6 µM (active)
C[C@]12CCC3C(CC[C@H]4[C@H](O)[C@H](O)CC[C@]34C)C1CCC2=O (some centres not stated)	inactive
CC(=NCC1CCCO1)c1c(O)n(-c2ccccc2)c(=O)[nH]c1=O (configuration not stated)	inactive
C[C@H]1CN([C@@H](C)CO)C(=O)CCCn2nncc2CO[C@H]1CN(C)C(=O)Oc1cccc2ccccc12	inactive
COc1cc(C(c2c(O)c3ccccc3oc2=O)c2c(C)n(C)n(-c3ccccc3)c2=O)ccc1O (configuration not stated)	inactive
O=P(OC1=CCCCC1)(c1ccccc1)c1ccccc1	inactive
CCC1(CC(C)c2ccccc2)C(=O)NC(=O)NC1=O (configuration not stated)	inactive
O=C(Nc1ccc(Cl)cc1C(=O)c1ccccc1)c1cc(Cl)cc(Cl)c1	inactive
C/C(CCc1c[nH]c2ccccc12)=N\O	inactive
C[N+]12CN3CN(CN(C3)C1)C2	inactive
c1cc2c(c(NC3=NCCCS3)c1)CCCC2	inactive
CC(Cc1ccccc1)NC=O (configuration not stated)	inactive
O=[N+]([O-])c1cnc2ccc3ccccc3c2c1	inactive
CC(C)(C)c1ccc(CN2C(=O)CN=C(c3ccccc3)c3ccccc32)cc1	16.4 µM (active)
C[C@]12CC[C@H](O)C[C@H]1CC[C@@H]1C2CC[C@]2(C)[C@@H](C3=CC(=O)OC3)[C@@H](O)C[C@]12O (some centres not stated)	6.51 µM (active)

Compound	Potency
COC(=O)CN(CCCl)P1(=O)OCCCN1CCCl (configuration not stated)	inactive
Cc1cc(C)c2c(c1)NP(=S)(c1ccccc1)N2 (configuration not stated)	inactive
CCOC(=O)CNC(=O)N1Cc2cc(N3CCCCC3)ccc2-n2nncc2C1	inactive
CC1CCCN1CCC(C(N)=O)(c1ccccc1)c1ccccc1 (configuration not stated)	inactive
COC(=O)C1=C(c2cc3ccccc3s2)C[C@@H]2CC[C@H]1N2C(=O)NCCO	inactive
CC1CCC(N(C)C2CCN(C)CC2)CC1 (configuration not stated)	inactive
COC(=O)[C@@H]1C(OC(=O)c2ccccc2)CC2CCC1N2C (some centres not stated)	inactive
COC(=O)N1C(c2ccccc2)C1c1ccccc1 (configuration not stated)	inactive
C[C@]12CCC3C(CC[C@H]4[C@H](O)[C@H](O)CC[C@]34C)C1CC[C@@H]2O (some centres not stated)	inactive
C[C@]12CCC3C(CC[C@H]4C[C@@H](O)CC[C@]34C)C1CC[C@@H]2O (some centres not stated)	inactive
COc1cc(C(=O)N2Cc3ccc(Br)cc3-n3nncc3C2)cc(OC)c1OC	inactive
O=C1NCN(c2ccccc2)C12CCN(C(c1cccs1)c1nnnn1C1CCCCC1)CC2 (configuration not stated)	inactive
C=C(C)C1(CCCC)C(=O)NC(=S)NC1=O	inactive
CCCCn1c(=O)c(C(=O)Nc2ccccc2Cl)c(O)c2ccccc21	inactive
CC(C)c1ccc(OCC(=O)N2CCCN(C)CC2)cc1	inactive
COC(=O)C1=C(c2ccccc2)C[C@@H]2CC[C@H]1N2C(=O)NCc1ccco1	inactive
O=C(c1cc2nc(-c3ccccc3)cc(-c3ccccc3)n2n1)N1CCC2(CC1)OCCO2	25.9 µM (active)
C[C@]12CCCCC1=CC(=O)C1C2CC[C@@]2(C)C1C[C@@H](F)[C@@H]2O (some centres not stated)	inactive
CC(C)CN1Cc2cc(N3CCCCC3)ccc2-n2nncc2C1	inactive
COc1ccc(-n2nnnc2C(c2cccc3ccccc23)N2CCC(n3c(=O)[nH]c4ccccc43)CC2)cc1 (configuration not stated)	inactive
CC(=O)Nc1ccccc1C(=O)OCC(=O)c1cccc2ccccc12	inactive
Cc1ncoc1C(=O)NCC1=C(c2cccc3ccccc23)C[C@@H]2CC[C@H]1N2Cc1ccco1	inactive
O=C(O)/C=C/c1ccc2c(c1)OCO2	inactive
ClC(Cl)(Cl)c1ccccc1	inactive
